Source: PubChem BioAssay (Tox21)
Several values for one entry are separate records, joined by “and”; a condition that tells them apart may be missing. Equal values may be shown once. Inconclusive results are not listed. Entries that show only a call come without a potency. The source holds several records for some structures; these can differ, active in one and inactive in another. Activity calls are given as the source filed them. Unless noted, calls follow the shape of the full dose curve.

Assay: qHTS assay for small molecule agonists of the p53 signaling pathway (AID 651631); also: nearly all actives have a fitted effect of over 15% in size; also: potency is read from the fitted curve at half-maximal effect
Details: HCT-116 p53RE-bla reporter, beta-lactamase FRET ratio, 16 h; series mostly up to 73.3 µM; activation: at the top concentration
Procedure, shortened: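 Quantitative high-throughput format: 4,000 p53RE-bla HCT-116 cells/well, 5 h pre-incubation, 16 h compound exposure at 37 °C, 2 h room-temperature substrate step, fluorescence intensity measured.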

Row | Structure (SMILES) | Potency | activation
1 | c1cc(-c2ccncc2)ccn1 | inactive | 
2 | CCCCNS(=O)(=O)c1ccccc1 |  | -2.38% (inactive)
3 | CC(=O)Oc1ccccc1C(=O)Nc1ncc([N+](=O)[O-])s1 | 5.96 µM (active) | 
4 | C#C[C@]1(O)CC[C@H]2[C@@H]3CCc4cc(OC)ccc4[C@H]3CC[C@@]21C |  | -1.5% (inactive)
5 | c1ccc2c(c1)c1cccc3ccc4cccc2c4c31 | 60.7 µM (active) | 
6 | O=C(OCc1ccccc1)c1ccccc1O | inactive | 
7 | Cc1cccc([N+](=O)[O-])c1C |  | 1.66% (inactive)
8 | Nc1ncn([C@@H]2O[C@H](CO)[C@@H](O)[C@H]2O)c(=O)n1 | 2.11 µM (active) and 4.86 µM (active) | 
9 | CC(=O)C1(C)CC2=C(CCCC2(C)C)CC1C (stereo unspecified) | inactive | 
10 | Cc1[nH]c(=O)c(C#N)cc1-c1ccncc1 |  | -3.46% (inactive)
11 | CC(C)=CCC/C(C)=C\CO | inactive | 
12 | COC(=O)CCC(=O)OC |  | 0.71% (inactive)
13 | CCC(C)CO (stereo unspecified) | inactive | 
14 | Cc1cccc(C(=O)O)c1 | inactive | 
15 | C[C@]12CC[C@H]3[C@@H](CCC4=CC(=O)CC[C@@]43C)[C@@H]1CC[C@@H]2C(=O)CO | inactive | 
16 | O=C1c2cccc(O)c2C(=O)c2c(O)cccc21 | 19.5 µM (active) | 
17 | O=C(c1ccc(OCCN2CCCCC2)cc1)c1c(-c2ccc(O)cc2)sc2cc(O)ccc12 | 29.8 µM (active) and 68.7 µM (active) and 61.1 µM (active) | 
18 | CNCCCC12CCC(c3ccccc31)c1ccccc12 |  | 5.09% (inactive)
19 | CCOCCOCCO | inactive | 
20 | Cc1c(OCC(F)(F)F)ccnc1CS(=O)c1nc2ccccc2[nH]1 (stereo unspecified) | inactive | 

Row | Structure (SMILES) | Potency | activation
21 | C[Si](C)(C)O[Si](C)(C)C | inactive | 
22 | C#C[C@]1(O)CC[C@H]2[C@@H]3CCC4=Cc5oncc5C[C@]4(C)[C@H]3CC[C@@]21C |  | -4.33% (inactive)
23 | OC(CCl)CCl |  | 0.975% [at 95.1 µM] (inactive)
24 | CC(=O)CC/C=C(\C)CCC=C(C)C | inactive | 
25 | CC(=O)c1ccccn1 | inactive | 
26 | C[C@]12CCC(=O)C=C1CC[C@@H]1[C@@H]2C(=O)C[C@@]2(C)[C@H]1CC[C@]2(O)C(=O)CO | inactive | 
27 | CC(C)OB(OC(C)C)OC(C)C | inactive | 
28 | CC(C)CC(C)(O)C#CC(C)(O)CC(C)C (stereo unspecified) |  | -3.36% (inactive)
29 | C=CC(C)(CCC=C(C)C)OC(C)=O (stereo unspecified) | inactive | 
30 | c1ccc2c(c1)Oc1ccccc1S2 | inactive | 
31 | CC(C)OC=O | inactive | 
32 | O=C=Nc1ccc(Cc2ccc(N=C=O)cc2)cc1 |  | 2.78% (inactive)
33 | OCCO | inactive | 
34 | CC1=CCC(C(C)(C)O)CC1 (stereo unspecified) | inactive | 
35 | C=C(C)C(=O)OCCOC(=O)C(=C)C | inactive | 
36 | Brc1cc(Oc2cc(Br)c(Br)c(Br)c2Br)c(Br)c(Br)c1Br |  | 3.16% (inactive)
37 | NNc1ccc(C(=O)O)cc1 | inactive | 
38 | CN(C)c1nc(N(C)C)nc(N(C)C)n1 | inactive | 
39 | CCCCCCCCCCCO |  | -1.69% [at 95.1 µM] (inactive)

Assay: qHTS assay for small molecules that induce genotoxicity in human embryonic kidney cells expressing luciferase-tagged ATAD5 (AID 651632; active = well fitted activation curve with a large enough effect in the repeat runs; also: nearly all actives have a fitted effect of over 15% in size)
Details: HEK293T ATAD5-luciferase induction, 16 h; series mostly up to 83.3 µM; activation: at the top concentration
Procedure, shortened: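 Luminescence read-out: after 16 hr compound exposure at 37C, ATAD5-luciferase HEK293T cells received Amplite, 30 min RT, then CCD imaging. A rise in signal marks genotoxic stress.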

Row | Structure (SMILES) | Potency
40 | Cc1cccc([N+](=O)[O-])c1C | inactive
41 | Nc1ncn([C@@H]2O[C@H](CO)[C@@H](O)[C@H]2O)c(=O)n1 | inactive
42 | COC(=O)CCC(=O)OC | inactive
43 | CNCCCC12CCC(c3ccccc31)c1ccccc12 | inactive
44 | C#C[C@]1(O)CC[C@H]2[C@@H]3CCC4=Cc5oncc5C[C@]4(C)[C@H]3CC[C@@]21C | inactive
45 | OC(CCl)CCl | inactive
46 | OCCO | inactive
47 | Brc1cc(Oc2cc(Br)c(Br)c(Br)c2Br)c(Br)c(Br)c1Br | inactive
48 | CCCCCCCCCCCO | inactive

Assay: qHTS assay for small molecule agonists of the p53 signaling pathway - cell viability (AID 651633); also: nearly all actives have a fitted effect of over 30% in size; also: potency is read from the fitted curve at half-maximal effect
Details: p53RE-bla HCT-116 viability, ATP luminescence, 16 h; series mostly up to 83.3 µM; activity change, negative = cytotoxicity: at the top concentration
Procedure, shortened: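 p53RE-bla cells were treated with compound for 16 hours at 37 C. Cytotoxicity was then measured as CellTiter-Glo luminescence after 30 min at room temperature.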

Row | Structure (SMILES) | Potency | activity change, negative = cytotoxicity
49 | c1cc(-c2ccncc2)ccn1 | inactive | 
50 | CCCCNS(=O)(=O)c1ccccc1 | inactive | 
51 | CC(=O)Oc1ccccc1C(=O)Nc1ncc([N+](=O)[O-])s1 | 9.44 µM (active) and inactive | 
52 | C#C[C@]1(O)CC[C@H]2[C@@H]3CCc4cc(OC)ccc4[C@H]3CC[C@@]21C | inactive | 
53 | c1ccc2c(c1)c1cccc3ccc4cccc2c4c31 | 3.04 µM (active) and inactive | 
54 | O=C(OCc1ccccc1)c1ccccc1O | inactive | 
55 | Cc1cccc([N+](=O)[O-])c1C | inactive | 
56 | Nc1ncn([C@@H]2O[C@H](CO)[C@@H](O)[C@H]2O)c(=O)n1 | 668 nM (active) and inactive | 
57 | CC(=O)C1(C)CC2=C(CCCC2(C)C)CC1C (stereo unspecified) | inactive | 
58 | Cc1[nH]c(=O)c(C#N)cc1-c1ccncc1 | inactive | 
59 | CC(C)=CCC/C(C)=C\CO | inactive | 
60 | COC(=O)CCC(=O)OC | inactive | 
61 | CCC(C)CO (stereo unspecified) | inactive | 
62 | Cc1cccc(C(=O)O)c1 | inactive | 
63 | C[C@]12CC[C@H]3[C@@H](CCC4=CC(=O)CC[C@@]43C)[C@@H]1CC[C@@H]2C(=O)CO | inactive | 
64 | O=C1c2cccc(O)c2C(=O)c2c(O)cccc21 | inactive | 
65 | O=C(c1ccc(OCCN2CCCCC2)cc1)c1c(-c2ccc(O)cc2)sc2cc(O)ccc12 | 29.8 µM (active) and 61.2 µM (active) and 61.1 µM (active) | 
66 | CCOCCOCCO | inactive | 
67 | Cc1c(OCC(F)(F)F)ccnc1CS(=O)c1nc2ccccc2[nH]1 (stereo unspecified) | inactive | 

Row | Structure (SMILES) | Potency | activity change, negative = cytotoxicity
68 | C[Si](C)(C)O[Si](C)(C)C | inactive | 
69 | C#C[C@]1(O)CC[C@H]2[C@@H]3CCC4=Cc5oncc5C[C@]4(C)[C@H]3CC[C@@]21C |  | -8.98% (inactive)
70 | OC(CCl)CCl | inactive | 
71 | CC(=O)CC/C=C(\C)CCC=C(C)C | inactive | 
72 | CC(=O)c1ccccn1 | inactive | 
73 | C[C@]12CCC(=O)C=C1CC[C@@H]1[C@@H]2C(=O)C[C@@]2(C)[C@H]1CC[C@]2(O)C(=O)CO | inactive | 
74 | CC(C)OB(OC(C)C)OC(C)C | inactive | 
75 | CC(C)CC(C)(O)C#CC(C)(O)CC(C)C (stereo unspecified) | inactive | 
76 | C=CC(C)(CCC=C(C)C)OC(C)=O (stereo unspecified) | inactive | 
77 | c1ccc2c(c1)Oc1ccccc1S2 | inactive | 
78 | CC(C)OC=O | inactive | 
79 | O=C=Nc1ccc(Cc2ccc(N=C=O)cc2)cc1 | inactive | 
80 | OCCO | inactive | 
81 | CC1=CCC(C(C)(C)O)CC1 (stereo unspecified) | inactive | 
82 | C=C(C)C(=O)OCCOC(=O)C(=C)C | inactive | 
83 | Brc1cc(Oc2cc(Br)c(Br)c(Br)c2Br)c(Br)c(Br)c1Br | inactive | 
84 | NNc1ccc(C(=O)O)cc1 | inactive | 
85 | CN(C)c1nc(N(C)C)nc(N(C)C)n1 | inactive | 
86 | CCCCCCCCCCCO | inactive and 61.1 µM (active) | 
